# Test results as given in PubChem BioAssay AID1159580 (chemical genetic matrix, 2015).
# Values joined by “and” are separate entries in the source; they are usually repeats but may differ in a detail not shown here. Equal values may be shown once. In all, about 5,500 compounds went through this assay and about 2,000 (36%) were called active. Roughly 18% stayed inconclusive and do not appear here. This is one part of the list. Values without a mark were called inactive. No stated cut-off is given here; in the data, active means normalized growth mostly below about 0.91 (no sharp cut-off); inconclusive means no clear call, values can overlap the other calls; inactive means mostly above about 0.92.
# Test: chemical genetic growth profiling, strain panel (AID 1159580);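 further: tested at 20 µM; growth read once vehicle control cultures reached saturation at 30 °C; 1 = growth at the plate median or of vehicle wells; lower values mean less growth of the strain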
# Details: S. cerevisiae deletion strains, growth OD
structure (smiles),measurement,setting,value
CCCCCCc1ccc(O)cc1O,normalized growth,"locus YAL013W, strain DEP1, active compounds read low",0.677 (active)
same,normalized growth,"locus YAL021C, strain ccr4, active compounds read low",0.955
same,normalized growth,"locus YAL026C, strain drs2, active compounds read low",0.747 (active)
same,normalized growth,"locus YAL030W, strain snc1, active compounds read low",0.961
same,normalized growth,"locus YBL061C, strain skt5, active compounds read low",0.927
same,normalized growth,"locus YBR009C, strain hhf1, active compounds read low",0.788 (active)
same,normalized growth,"locus YBR021W, strain FUR4, active compounds read low",0.977
same,normalized growth,"locus YBR023C, strain chs3, active compounds read low",0.89 (active)
same,normalized growth,"locus YBR171W, strain sec66, active compounds read low",0.973
same,normalized growth,"locus YBR229C, strain ROT2, active compounds read low",0.967
same,normalized growth,"locus YBR231C, strain swc5, active compounds read low",0.865 (active)
same,normalized growth,"locus YBR279W, strain paf1, active compounds read low",0.968
same,normalized growth,"locus YCL011C, strain gbp2, active compounds read low",0.896 (active)
same,normalized growth,"locus YCL016C, strain dcc1, active compounds read low",0.912 (active)
same,normalized growth,"locus YCL029C, strain bik1, active compounds read low",0.877 (active)
same,normalized growth,"locus YCL061C, strain MRC1, active compounds read low",0.906 (active)
same,normalized growth,"locus YCL069W, strain vba3, active compounds read low",0.972
same,normalized growth,"locus YCR088W, strain abp1, active compounds read low",0.939
same,normalized growth,"locus YDL005C, strain med2, active compounds read low",0.988
same,normalized growth,"locus YDL035C, strain GPR1, active compounds read low",0.872
same,normalized growth,"locus YDL040C, strain nat1, active compounds read low",0.973
same,normalized growth,"locus YDL074C, strain BRE1, active compounds read low",0.786
same,normalized growth,"locus YDL101C, strain DUN1, active compounds read low",0.95
same,normalized growth,"locus YDL185W, strain tfp1, active compounds read low",0.956
same,normalized growth,"locus YDL192W, strain arf1, active compounds read low",0.798 (active)
same,normalized growth,"locus YDR001C, strain nth1, active compounds read low",0.975
same,normalized growth,"locus YDR069C, strain doa4, active compounds read low",0.939
same,normalized growth,"locus YDR101C, strain arx1, active compounds read low",0.84 (active)
same,normalized growth,"locus YDR137W, strain rgp1, active compounds read low",0.608 (active)
same,normalized growth,"locus YDR150W, strain NUM1, active compounds read low",0.942
same,normalized growth,"locus YDR159W, strain sac3, active compounds read low",0.525 (active)
same,normalized growth,"locus YDR162C, strain NBP2, active compounds read low",0.884
same,normalized growth,"locus YDR195W, strain ref2",1.12
same,normalized growth,"locus YDR297W, strain sur2, active compounds read low",0.948
same,normalized growth,"locus YDR318W, strain mcm21, active compounds read low",0.794 (active)
same,normalized growth,"locus YDR334W, strain swr1, active compounds read low",0.988
same,normalized growth,"locus YDR335W, strain msn5, active compounds read low",0.96
same,normalized growth,"locus YDR388W, active compounds read low",0.868 (active)
same,normalized growth,"locus YDR392W, strain spt3, active compounds read low",0.283 (active)
same,normalized growth,"locus YDR502C, strain sam2, active compounds read low",0.814 (active)
same,normalized growth,"locus YEL003W, strain gim4, active compounds read low",0.911 (active)
same,normalized growth,"locus YEL037C, strain rad23, active compounds read low",0.976
same,normalized growth,"locus YEL061C, strain CIN8 (second series), active compounds read low",0.983
same,normalized growth,"locus YEL061C, strain CIN8, active compounds read low",0.943
same,normalized growth,"locus YER015W, strain faa2, active compounds read low",0.978
same,normalized growth,"locus YER016W, strain bim1, active compounds read low",1.05
same,normalized growth,"locus YER110C, active compounds read low",0.987
same,normalized growth,"locus YER111C, strain swi4, active compounds read low",0.976
same,normalized growth,"locus YER155C, strain BEM2 (second series), active compounds read low",0.642 (active)
same,normalized growth,"locus YER155C, strain BEM2, active compounds read low",0.875 (active)
same,normalized growth,"locus YER167W, strain BCK2, active compounds read low",0.923
same,normalized growth,"locus YFR010W, strain ubp6, active compounds read low",0.971
same,normalized growth,"locus YGL078C, strain dbp3, active compounds read low",0.885 (active)
same,normalized growth,"locus YGL086W, strain mad1, active compounds read low",0.783 (active)
same,normalized growth,"locus YGL167C, strain pmr1, active compounds read low",0.981
same,normalized growth,"locus YGL173C, strain kem1, active compounds read low",0.883 (active)
same,normalized growth,"locus YGL227W, strain vid30, active compounds read low",0.977
same,normalized growth,"locus YGL240W, strain doc1, active compounds read low",0.899
same,normalized growth,"locus YGL248W, strain PDE1, active compounds read low",0.868 (active)
same,normalized growth,"locus YGL253W, strain hxk2, active compounds read low",0.893 (active)
same,normalized growth,"locus YGR078C, strain PAC10, active compounds read low",0.882
same,normalized growth,"locus YGR135W, strain pre9, active compounds read low",0.85 (active)
same,normalized growth,"locus YGR252W, strain gcn5, active compounds read low",0.752 (active)
same,normalized growth,"locus YHR013C, strain ard1, active compounds read low",0.822 (active)
same,normalized growth,"locus YHR027C, strain rpn1, active compounds read low",0.966
same,normalized growth,"locus YHR030C, strain SLT2, active compounds read low",0.804 (active)
same,normalized growth,"locus YHR079C, strain IRE1 (second series), active compounds read low",0.832 (active)
same,normalized growth,"locus YHR079C, strain IRE1, active compounds read low",0.862
same,normalized growth,"locus YHR094C, strain hxt1, active compounds read low",0.964
same,normalized growth,"locus YHR129C, strain ARP1, active compounds read low",0.949
same,normalized growth,"locus YHR142W, strain chs7, active compounds read low",0.838 (active)
same,normalized growth,"locus YHR200W, strain rpn10, active compounds read low",0.903 (active)
same,normalized growth,"locus YIL066C, strain RNR3, active compounds read low",0.967
same,normalized growth,"locus YIL073C, strain SPO22, active compounds read low",0.811
same,normalized growth,"locus YIL125W, strain kgd1, active compounds read low",0.88 (active)
same,normalized growth,"locus YIR030C, strain dcg1, active compounds read low",0.917 (active)
same,normalized growth,"locus YJL092W, strain hpr5, active compounds read low",0.943
same,normalized growth,"locus YJL095W, strain BCK1 (second series), active compounds read low",0.887 (active)
same,normalized growth,"locus YJL095W, strain BCK1, active compounds read low",0.737 (active) and 0.818 (active)
same,normalized growth,"locus YJL115W, strain asf1, active compounds read low",0.993
same,normalized growth,"locus YJL129C, strain trk1, active compounds read low",0.85 (active)
same,normalized growth,"locus YJL134W, strain LCB3, active compounds read low",0.96
same,normalized growth,"locus YJL154C, strain vps35, active compounds read low",0.993
same,normalized growth,"locus YJL164C, strain tpk1, active compounds read low",0.841 (active)
same,normalized growth,"locus YJL166W, strain qcr8, active compounds read low",0.85 (active)
same,normalized growth,"locus YJL168C, strain set2, active compounds read low",0.947
same,normalized growth,"locus YJL187C, strain SWE1 (second series), active compounds read low",0.931
